Growth data for 7 molecules are collected here from PubChem BioAssay (NCI).

The panel holds about 83,000 compounds, 20% with a hit somewhere; the sample as a whole holds those more often.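 Assay: single dose, 48 h. Readout: percent growth (0 = no net growth; negative = cell death). Active: <10.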 Unmarked numbers belong to inactive results. Activity calls are given as the source filed them.

What all share (experiment): NCI-60 one-dose screen, 48 h (100 = growth as untreated, 0 = no growth, -100 = all killed)
Holding throughout (conditions): 10 µM

In assay [1] the test system is NCI-H23 lung.
Assay [2] has as its system NCI-H226 lung.
In assay [3] the test system is NCI-H322M lung.
Assay [4] has as its system HOP-62 NSCLC.
In assay [5] the test system is NCI-H460 lung.
Assay [6] has as its system HOP-92 NSCLC.
Assay [7] has as its system NCI-H522 lung.
In assay [8] the test system is A549/ATCC NSCLC.
Assay [9] deals with 786-0 renal.
Assay [10] concerns COLO 205 colon.
The subject of assay [11] is DU-145 prostate.
In assay [12] the test system is K-562 leukemia.
In assay [13] the test system is MALME-3M melanoma.
Assay [14] deals with MDA-MB-231 breast.
Assay [15] concerns RXF 393 renal.
For assay [16], the system named is SF-268 CNS.
The test system of assay [17] is SF-295 CNS.
Assay [18] concerns SF-539 CNS.
The subject of assay [19] is UACC-257 melanoma.
For assay [20], the system named is M14 melanoma.

In the case of `CCCCCCCCCCN=C(c1ccc(N(C)C)cc1)c1ccc(N(C)C)cc1`, the growth was 27.8% in [1]; 57.6% in assay [2]; 44.6% in [3]; 29.4% in assay [4]; 12.1% in [5]; 47.9% in [6]. Also, the growth in assay [7] was 2.43% (active); in [8], 30.5%; in assay [9] it was 48.8%; in assay [10], 6.54% (active); in [11], 28.5%; in assay [12], 10.1%. The growth in assay [13] is 62%; in [14], 49.5%; in [15] it was 3.59% (active); in assay [16] it was 57.5%; in [17], 14%; in [18], 10.9%. Besides, the growth in assay [19] was 28.3%; in assay [20], -18% (active).
As to `COc1ccc(-c2[nH]ncc2-c2cc(OC)c(OC)c(OC)c2)cc1`, the growth was 24.9% in assay [1]; 58.7% in assay [2]; 21.8% in assay [3]; 35.6% in assay [4]; 4.05% (active) in [5]; -10.4% (active) in assay [6]. Besides, the growth was -36.8% (active) in assay [7]; 18% in assay [8]; 3.72% (active) in assay [9]; -72.4% (active) in [10]; -23.9% (active) in assay [11]; 6.11% (active) in [12]. For the same molecule, the growth in assay [13] was 57.2%; in assay [14], 4.38% (active); in assay [15], 0.469% (active); in [16], 16%; in assay [17], -1.07% (active); in [18] it was -28.1% (active). The values for the growth in assay [19] and in [20] were 42.6% and 4.51% (active), respectively.
For `CCOC(=O)CSC(=S)SCC(=O)OCC`, the growth in assay [1] was 110%; in assay [2] it was 106%; in assay [3], 118%; in assay [4] it was 105%; in [5] it was 107%; in [6], 108%. Also, the growth in [7] was 67.7%; in assay [8] it was 99%; in assay [9], 103%; in [10], 127%; in assay [11], 107%; in assay [12] it was 95.6%. The growth in assay [13] was 98%; in assay [14], 118%; in [15], 109%; in assay [16], 113%; in assay [17], 103%; in [18], 94.1%. For the same molecule, the growth in [19] is 82.8%; in assay [20], 97.9%.
As for `c1ccc(COCC[P+](c2ccccc2)(c2ccccc2)c2ccccc2)cc1`, the growth in [1] was -10.1% (active); in assay [2], 28.5%; in [3] it was 10.4%; in assay [4] it was 22.1%; in [5] it was 3.37% (active); in assay [6] it was -29.9% (active). Further, the growth in [7] was -9.64% (active); in assay [8], 8.47% (active); in [9], 16.9%; in assay [10] it was -41.2% (active); in assay [11], 15%; in assay [12] it was 3.16% (active). Further, the growth is 4.01% (active) in assay [13]; 5.14% (active) in [14]; 29.6% in assay [15]; 15.4% in [16]; -46% (active) in assay [17]; 18.5% in [18]. In addition, the growth in assay [19] was -22.7% (active); in [20], 10.9%.
`COc1ccc(NC(=O)c2sc3nc4c(cc3c2N)C(O)CCC4)cc1` (stereo not given): the growth in [1] is 98.5%; in assay [2], 101%; in [3], 30.6%; in assay [4], 117%; in assay [5], 48.3%; in assay [6], 85.2%. Moreover, the growth was 99.8% in [7]; 70% in assay [8]; 94.8% in assay [9]; 110% in assay [10]; 93.3% in assay [11]; 80.6% in [12]. Also, the growth in assay [13] is 122%; in [14] it was 116%; in assay [15] it was 102%; in assay [16], 99.7%; in [17], 82.4%; in [18], 111%. The growth was 97.4% in [19] and 101% in assay [20].
On to `COC(=O)C1(C(=O)OC)C2C(=O)C3C(C21)C3(C(=O)OC(C)(C)C)C(=O)OC(C)(C)C` (stereo not given), for which the growth in [1] was 107%; in assay [2], 89.5%; in assay [3], 108%; in assay [4] it was 99.9%; in [5], 113%; in assay [6] it was 97.8%. In addition, the growth was 111% in assay [7]; 109% in assay [8]; 102% in assay [9]; 115% in [10]; 118% in [11]; 103% in assay [12]. For the same molecule, the growth in assay [13] is 115%; in assay [14], 121%; in [15], 105%; in assay [16], 111%; in assay [17], 103%; in assay [18], 115%. For the same molecule, the figures for the growth in assay [19] and in assay [20] were 107% and 104%, respectively.
With `C[n+]1c(/C=C/c2c[nH]c3ccccc23)ccc2ccccc21`, the growth in assay [1] was 71.5%; in [2], 62.3%; in [3], 69.8%; in assay [4] it was 75.4%; in assay [5], 34.5%; in assay [6] it was 37.9%. Besides, the growth was 53.4% in assay [7]; 46.6% in assay [8]; 82.9% in assay [9]; 45.8% in [10]; 60.9% in assay [11]; 23.3% in [12]. Further, the growth in assay [13] is 68.6%; in assay [14], 68.8%; in assay [15], 84%; in assay [16], 72.6%; in assay [17] it was 47.5%; in assay [18] it was 87%. The figures for the growth in assay [19] and in [20] were 76.8% and 75.2%, respectively.
